Source: PubChem BioAssay

Experiments:
[1] = system: Botulinum neurotoxin type F light chain protease (Clostridium botulinum); assay: Clostridium botulinum type F light chain protease inhibitors, microsphere substrate cleavage, validation (AID 588459); details: multiplex microsphere protease substrate cleavage assay, flow cytometry; at 10 µM; stronger effect = higher value
[2] = biological target: Botulinum neurotoxin type A (Clostridium botulinum) (UniProt P0DPI0); assay: BoNT/A light chain protease inhibitors, biochemical, multiplex microsphere flow cytometry, validation set (AID 588460); details: at 10 µM, stronger effect = higher value
Botulinum neurotoxin type A (Clostridium botulinum), sequence (P0DPI0 whole entry, looked up): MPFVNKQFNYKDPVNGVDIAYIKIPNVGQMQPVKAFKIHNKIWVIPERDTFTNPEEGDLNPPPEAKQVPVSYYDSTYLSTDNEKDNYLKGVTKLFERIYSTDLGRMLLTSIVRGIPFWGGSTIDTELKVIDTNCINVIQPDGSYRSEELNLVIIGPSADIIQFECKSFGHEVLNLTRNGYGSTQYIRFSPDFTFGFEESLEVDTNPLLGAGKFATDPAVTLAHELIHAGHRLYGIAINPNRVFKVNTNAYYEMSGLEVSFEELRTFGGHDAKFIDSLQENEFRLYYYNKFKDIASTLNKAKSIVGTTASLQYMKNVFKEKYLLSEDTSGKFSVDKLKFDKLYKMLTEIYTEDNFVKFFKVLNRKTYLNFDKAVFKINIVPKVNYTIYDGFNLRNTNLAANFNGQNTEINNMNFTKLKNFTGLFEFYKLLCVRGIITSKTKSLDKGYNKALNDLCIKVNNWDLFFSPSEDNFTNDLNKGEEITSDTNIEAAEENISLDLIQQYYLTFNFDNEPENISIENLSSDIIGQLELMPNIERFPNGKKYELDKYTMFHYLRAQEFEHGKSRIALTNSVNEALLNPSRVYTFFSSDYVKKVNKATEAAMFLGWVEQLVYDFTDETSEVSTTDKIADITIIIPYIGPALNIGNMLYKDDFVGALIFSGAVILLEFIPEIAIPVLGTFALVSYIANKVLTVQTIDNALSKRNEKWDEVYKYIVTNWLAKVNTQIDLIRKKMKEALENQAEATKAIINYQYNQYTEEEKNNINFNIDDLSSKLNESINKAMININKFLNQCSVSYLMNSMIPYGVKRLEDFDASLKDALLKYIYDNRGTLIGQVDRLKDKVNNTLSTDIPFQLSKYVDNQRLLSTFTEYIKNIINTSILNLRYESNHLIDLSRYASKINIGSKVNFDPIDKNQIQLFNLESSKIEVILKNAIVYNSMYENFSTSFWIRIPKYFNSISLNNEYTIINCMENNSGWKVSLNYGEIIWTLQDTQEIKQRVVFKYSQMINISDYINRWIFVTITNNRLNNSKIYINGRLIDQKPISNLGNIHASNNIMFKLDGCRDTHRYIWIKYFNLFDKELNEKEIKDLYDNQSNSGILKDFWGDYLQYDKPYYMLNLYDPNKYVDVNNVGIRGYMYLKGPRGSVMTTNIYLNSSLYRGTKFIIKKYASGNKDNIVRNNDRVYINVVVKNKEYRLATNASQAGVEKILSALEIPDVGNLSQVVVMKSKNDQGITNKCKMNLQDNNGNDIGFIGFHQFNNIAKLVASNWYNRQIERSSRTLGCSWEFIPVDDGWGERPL

[3] = biological target: Lethal factor (Bacillus anthracis) (UniProt P15917); assay: Bacillus anthracis lethal factor inhibition, microsphere flow cytometry protease assay, validation at 10 µM (AID 588461); details: multiplex microsphere protease cleavage assay, stronger effect = higher value
Lethal factor (Bacillus anthracis), sequence (P15917 whole entry, looked up): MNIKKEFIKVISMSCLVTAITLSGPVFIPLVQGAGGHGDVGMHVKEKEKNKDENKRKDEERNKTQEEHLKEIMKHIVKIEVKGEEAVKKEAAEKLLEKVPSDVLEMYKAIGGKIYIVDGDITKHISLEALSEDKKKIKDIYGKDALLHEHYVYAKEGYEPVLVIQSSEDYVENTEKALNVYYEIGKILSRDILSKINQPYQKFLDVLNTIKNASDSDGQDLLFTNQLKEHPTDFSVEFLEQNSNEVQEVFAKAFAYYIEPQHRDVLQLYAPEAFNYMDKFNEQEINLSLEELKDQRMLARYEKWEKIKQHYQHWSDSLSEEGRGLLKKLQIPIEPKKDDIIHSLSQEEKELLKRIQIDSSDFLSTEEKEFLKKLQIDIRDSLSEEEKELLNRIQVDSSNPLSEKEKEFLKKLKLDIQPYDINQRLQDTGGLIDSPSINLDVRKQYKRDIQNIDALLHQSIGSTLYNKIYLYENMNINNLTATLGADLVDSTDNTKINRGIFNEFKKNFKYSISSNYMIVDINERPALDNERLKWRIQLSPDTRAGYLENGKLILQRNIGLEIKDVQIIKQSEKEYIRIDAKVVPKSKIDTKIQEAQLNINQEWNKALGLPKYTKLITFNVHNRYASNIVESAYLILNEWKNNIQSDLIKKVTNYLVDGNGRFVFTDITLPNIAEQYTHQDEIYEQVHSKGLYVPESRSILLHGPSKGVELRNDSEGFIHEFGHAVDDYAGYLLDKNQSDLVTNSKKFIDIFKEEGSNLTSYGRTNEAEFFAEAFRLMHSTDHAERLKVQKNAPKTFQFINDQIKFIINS

Measured: inhibition

CC(C)(S)[C@@H](N)C(=O)O
inactive: [1] 2.9% | [2] -0.8% | [3] 1.1%

OC(CCCN1CCCCC1)(c1ccccc1)c1ccccc1
inactive: [1] 3.3% | [2] 0% | [3] 7.6%

CC1(C)Cc2ccccc2C(C(Cc2ccccc2)C(N)=O)=N1 (stereo not drawn)
inactive: [1] 0.5% | [2] 1.1% | [3] -3.2%

COc1ccc(NC(=S)NCCc2c[nH]c3ccccc23)cc1
inactive: [1] -0.4% | [2] -0.9% | [3] 0.4%

O=C(c1cccnc1)N1N=C(C2CC2)CC1(O)C(F)(F)F (stereo not drawn)
inactive: [1] 2% | [2] 1% | [3] 4.2%

CC1(C)CC(CC(=O)Nc2nccs2)(c2ccccc2)CCO1 (stereo not drawn)
inactive: [1] 3.8% | [2] 0.5% | [3] -1.9%

CCSC(=O)CCCCCCCCCCCO
inactive: [1] 2.8% | [2] 1.5% | [3] 14.5%

Cc1oc2c(C)c3oc(=O)c4c(c3cc2c1C)CCCC4
inactive: [1] 0.8% | [2] -0.2% | [3] 1.3%

CS(=O)(=O)c1cccc(C(=O)Oc2ccccc2)c1
inactive: [1] -2% | [2] 0.1% | [3] 4.6%

COc1cc(/C=C/C(=O)N2CCCC2)cc(OC)c1OC
inactive: [1] -1.5% | [2] 0.4% | [3] 4.4%

Cc1ccc2[nH]c3c(c2c1)CN(C)CC3
inactive: [1] -2.8% | [2] -0.7% | [3] -15%

COc1cc2nc(-c3ccccc3)nc(N3CCCC3)c2cc1OC
inactive: [1] -1.8% | [2] -1.5% | [3] -4.3%

O=P(c1ccccc1)(c1ccccc1)c1nc(-c2ccc(Cl)cc2)oc1N1CCOCC1
inactive: [1] -1% | [2] -1.2% | [3] 0.6%

O=C(O)C1CCN(C(=O)COc2ccc3c4c(c(=O)oc3c2)CCC4)CC1
inactive: [1] 3% | [2] -1.1% | [3] 2.5%

CCOC(=O)c1cnc2ccccc2c1NCCO
inactive: [1] -1.1% | [2] 0% | [3] 5.8%

CCOc1ccccc1OCCOc1ccc(F)cc1
inactive: [1] 0.7% | [2] -1.2% | [3] 6.2%

Cc1ccc2[nH]c(=O)c(Cc3ccccc3)c(O)c2c1
inactive: [1] 0.6% | [2] -0.4% | [3] 2.6%

CC1(C)C2CCC1(C)C(OCC[N+](C)(C)CC(=O)OC1CCCCC1)C2 (stereo not drawn)
inactive: [1] -1.7% | [2] -2.1% | [3] -1.9%

CC(=O)Nc1ccccc1C(=O)C(=O)Nc1ccccc1
inactive: [1] 2.1% | [2] 0.9% | [3] -1.5%

CC(=O)[C@@]1(O)CC[C@H]2[C@@H]3CCC4=CC(=O)CC[C@]4(C)[C@H]3[C@@H](O)C[C@@]21C
inactive: [1] 2.3% | [2] -1.1% | [3] 1.8%

COc1ccc(/C=C\c2cc(OC)c(OC)cc2CC[N+](C)(C)C)cc1OC
inactive: [1] 2% | [2] -1.4% | [3] 3.5%

CCCN(CCC)C(=O)C(CCC(=O)O)NC(=O)c1ccccc1 (stereo not drawn)
inactive: [1] 0.5% | [2] -0.3% | [3] 8.6%

Cc1[nH]c2ccccc2c1C(=O)CN1CCCC1
inactive: [1] 0.8% | [2] 0.2% | [3] -1.1%

CCOC(=O)C1=C(N)Oc2c(oc(CO)cc2=O)C1c1ccc(F)c(F)c1 (stereo not drawn)
inactive: [1] 2.1% | [2] 0.3% | [3] -2.3%

COc1cccc(-n2c(C)c3c(OC)cccc(=O)c3c2C)c1
inactive: [1] -8.1% | [2] -0.7% | [3] -13.5%

O=C(CN1C(=O)c2ccccc2C1=O)Nc1cccc([N+](=O)[O-])c1
inactive: [1] -5.7% | [2] -0.9% | [3] -2%

CC(C)(C)C(=O)NC(=S)NNC(=O)c1ccncc1
inactive: [1] 8.3% | [2] 2.9% | [3] -3.3%

C[C@H](NC(=O)NCCc1ccccc1)C(=O)O
inactive: [1] 0.5% | [2] -0.2% | [3] -0.6%

COc1c(O)ccc2c1CN1CCc3cc4c(cc3C1C2)OCO4 (stereo not drawn)
inactive: [1] -8.1% | [2] -2.1% | [3] -16.1%

O=C(Nc1nc2ccccc2s1)c1ccc(F)cc1
inactive: [1] -5.1% | [2] -1.5% | [3] -5.8%

CC1(C)CC(NCc2ccccc2)CCO1 (stereo not drawn)
inactive: [1] 9.4% | [2] 5.6% | [3] 1.1%

CC1CCN(CCOCCOc2ccccc2Br)CC1
inactive: [1] 1.2% | [2] 0.3% | [3] 3.9%

CCC(C)NCCOCCOc1ccc(Cl)c2ccccc12 (stereo not drawn)
inactive: [1] -2.3% | [2] 1.8% | [3] -6.5%

O=c1[nH]c(=O)n([C@H]2C[C@H](O)[C@@H](CO)O2)cc1C(F)(F)F
inactive: [1] -1% | [2] 0% | [3] 3.3%

CC(C)OC(=O)C1C(=O)CC(C)(O)C(C(=O)OC(C)C)C1c1cccc(O)c1 (stereo not drawn)
inactive: [1] 3.9% | [2] -0.2% | [3] -2.7%

CC(CCCC(C)(C)O)NC(=O)c1ccc(OC2CCN(C(=O)C3CC3)CC2)cc1 (stereo not drawn)
inactive: [1] 0.1% | [2] 0.7% | [3] 1%

CC(=O)NC(NC(=S)N1CCCCCC1)C(Cl)(Cl)Cl (stereo not drawn)
inactive: [1] -2.7% | [2] -2.4% | [3] 5.4%

Cc1ccc2c(c1)C1(C(=O)N2)N2CCCC2C(C(=O)c2ccc3ccccc3c2)C12C(=O)Nc1ccccc12 (stereo not drawn)
inactive: [1] 0% | [2] -1% | [3] -10%

CC(C)CC1c2[nH]c3ccccc3c2CCN1C(=O)CCC(=O)N(C)C (stereo not drawn)
inactive: [1] 1.9% | [2] -0.3% | [3] 2.9%

COC1(C)CC2C(CC1OC(=O)c1cc([N+](=O)[O-])cc([N+](=O)[O-])c1)C2(C)C (stereo not drawn)
inactive: [1] -3.2% | [2] -0.5% | [3] -5.5%

Cc1oc(/C=N/NC(=O)CC2(C)OCCO2)cc1Br
inactive: [1] 3.9% | [2] 0.6% | [3] 3.2%

O=c1c2ccccc2nc2n1CCCN2
inactive: [1] -4.6% | [2] -2.9% | [3] -7.9%

CN1C(C(=O)Nc2ccccn2)=C(O)c2ccccc2S1(=O)=O
inactive: [1] 1.9% | [2] 1.5% | [3] 10%

CN(CCc1cnn(C)c1)Cc1nc(CC2CC2)no1
inactive: [1] 0.2% | [2] 0.4% | [3] 7%

Cc1nc2c(c3c1[nH]c1ccccc13)C(=O)CC(C)(C)C2
inactive: [1] 2.1% | [2] 0.3% | [3] 6%

COc1cc2cc(C)nc(Cc3cccc4ccccc34)c2cc1OC
inactive: [1] 5.3% | [2] 1.3% | [3] 3.2%

Clc1ccc2c(c1)[C@H]1OCC[C@H]1[C@@H](c1ccco1)N2
inactive: [1] 0.3% | [2] -0.7% | [3] -4.1%

Cc1ccc2c(c1)C(O)(CC(=O)/C=C/C=C/c1ccccc1)C(=O)N2 (stereo not drawn)
inactive: [1] -1.2% | [2] -0.9% | [3] -8.4%

CC(C)=CCCC1=CCC2C(=O)NNC(=O)C2C1 (stereo not drawn)
inactive: [1] -1.6% | [2] -1% | [3] 3%

COc1c(C)cc(C(=O)C2CCCN(Cc3ccc(Oc4ncccn4)cc3)C2)cc1C (stereo not drawn)
inactive: [1] -2.8% | [2] -1.2% | [3] -4.4%

CS(=O)(=O)NCc1ccc(C(=O)NCc2ccccc2)cc1
inactive: [1] 2.9% | [2] 0.5% | [3] -4.2%

N/C(=N\OC(=O)/C=C/c1ccccc1)c1ccc(Br)cc1
inactive: [1] -3.1% | [2] -0.1% | [3] 2.5%

Cc1ncc([N+](=O)[O-])n1CC(C)O (stereo not drawn)
inactive: [1] -0.2% | [2] 1.1% | [3] 0.3%

O=C(NCCN1CCOCC1)c1ccc(Cl)cc1
inactive: [1] 2.4% | [2] 1.2% | [3] -2%

Clc1ccc(OCCCN2CCCCC2)c(Br)c1
inactive: [1] 1.8% | [2] 0.2% | [3] -3.7%

Cc1c(CCOC(=O)CC23CC4CC(CC(C)(C4)C2)C3)sc[n+]1Cc1ccc([N+](=O)[O-])cc1
inactive: [1] -3.1% | [2] 1.6% | [3] -4.8%

O=C(Nc1c(C(=O)O)[nH]c2ccccc12)NC1CCCCC1
inactive: [1] 1.6% | [2] 0.4% | [3] -2.2%

O=C(O)C1[C@H]2C(=O)N(C3CCCC3)C[C@]23C=C[C@H]1O3 (stereo partly drawn)
inactive: [1] 6.7% | [2] 1.3% | [3] 5.6%

CN(C)CCOCCOc1ccc(Cl)cc1Br
inactive: [1] 6.4% | [2] 1% | [3] -5.5%

COc1ccc(C2NCCC3(O)CCCCC23)c(OC)c1OC (stereo not drawn)
inactive: [1] 4.3% | [2] -0.3% | [3] 4.4%

COc1ccc(C2=CC(=O)C=CC2=O)cc1
inactive: [1] -4.7% | [2] -1.3% | [3] -4.1%

COCC(C)NC(=O)c1ccc(CN2CCc3ccccc3C2)cc1 (stereo not drawn)
inactive: [1] 5.2% | [2] 0% | [3] -7.8%

O=C(CN1CC[n+]2c(-c3cccs3)csc21)c1ccc(Br)cc1
inactive: [1] 0.8% | [2] -0.2% | [3] -1.6%

CCOC(=O)N1CCc2[nH]c3ccc(C)cc3c2C1
inactive: [1] -1.2% | [2] -1.6% | [3] 1.9%

CN1CC2CCCC3(C1)C(=O)NC1(CCCCC1)N=C23 (stereo not drawn)
inactive: [1] 2.2% | [2] -0.6% | [3] -5.3%

O=C(C1CCCCC1)N1CC(=O)N2CCc3ccccc3C2C1 (stereo not drawn)
inactive: [1] -2.5% | [2] -1.1% | [3] 3.9%
